A short description of test [1]: Primary qHTS for inhibitors of nuclear receptor binding SET domain protein 2 (NSD2) in an isogenic RCH-ACV NSD2 p.E1099K mutant (9B) (AID 1645876). Conditions: RCH-ACV NSD2 E1099K (9B) viability, CellTiter-Glo, 72 h; series mostly up to 44.9 µM. (In general: qHTS replaces the single test concentration by a dilution series.)
A short description of test [2]: Primary qHTS for inhibitors of nuclear receptor binding SET domain protein 2 (NSD2) in an RCH-ACV wild type WT cells (2C) (AID 1645877). Conditions: RCH-ACV (leukaemia line) NSD2 WT (2C) viability, CellTiter-Glo, 72 h; series mostly up to 44.9 µM.

Values joined by “and” are separate entries in the source; they are usually repeats but may differ in a detail not shown here. Equal values may be shown once. Results filed as inconclusive are left out. Active and inactive are the calls of the source. The call rests on the fitted dose curve; in most records, active means well fitted curve in the direction sought with a large enough effect; inconclusive means small, poorly fitted or top-dose-only effect, or another doubt; inactive means no such curve, though single readings can be large; an effect the other way counts as inactive or inconclusive.
Further: nearly all actives have a fitted effect of over 70% in size.
Potency means the concentration at half of the fitted maximal effect.

Regarding `C=CCC1=C(C)C(OC(=O)C2C(C=C(C)C)C2(C)C)CC1=O` (centres undefined), the Potency in test [1] was 24.3 µM (active); in test [2], 34.4 µM (active).
Consider `CC(C)N(CCNC(=O)CN1CCCC1=O)C(C)C`, for which the Potency entry in test [1] and in test [2] was “inactive” throughout.
For the molecule `CCCCCCCCc1ccc(O)cc1`, the Potency in test [1] is 6.18 µM (active).
On to `Nc1c(Cl)c(Cl)c(Cl)c(Cl)c1Cl`, for which the Potency entry in test [1] and in test [2] was “inactive” each time.
For `CCC1(CCC(C)C)C(=O)NC(=O)NC1=O`, the Potency entry in test [1] and in test [2] was “inactive” each time.
As to `COc1ccc(N(C(=O)Oc2c(C)cccc2C)c2ccnc(Nc3ccc(N4CCN(C)CC4)cc3)n2)c(OC)c1`, the Potency was 4.68 µM (active) in test [1] and 5.25 µM (active) in test [2].
For `C/C=C(/C)C(=O)O[C@H]1C(C)=C2[C@H]([C@@H]1OC(=O)CCCCCCC)[C@@](C)(OC(C)=O)C[C@H](OC(=O)CCC)[C@@]1(O)[C@H]2OC(=O)[C@@]1(C)O`, the Potency was 5.8 nM (active) and 16.6 nM (active) in test [1]; 6.5 nM (active) and 16.6 nM (active) in test [2].
For the molecule `CC(=O)NCCc1c[nH]c2ccccc12`, the Potency entry in test [1] and in test [2] was “inactive” in each case.
Regarding `O=S(=O)(F)Cc1ccccc1`, the Potency result in test [1] and in test [2] was “inactive” in each case.
Turning to `O=[N+]([O-])c1c(Cl)c(Cl)cc(Cl)c1Cl`, the Potency entry in test [1] and in test [2] was “inactive” in each case.
Take `CC[N+]1(CCOC(=O)C(O)(c2ccccc2)c2ccccc2)CCCCC1`: the Potency result in test [1] and in test [2] was “inactive” throughout.
As to `CN[C@@H](C)[C@H](O)c1ccccc1`, the Potency result in test [1] and in test [2] was “inactive” in each case.
Turning to `CS(=O)(=O)c1ccc(C(=O)C2C(=O)CCCC2=O)c([N+](=O)[O-])c1`, the Potency result in test [1] and in test [2] was “inactive” throughout.
For `O=C(O)CCCOc1ccc(Cl)cc1Cl`, the Potency result in test [1] and in test [2] was “inactive” in each case.
Take `O=C(O)C(Cl)Cl`: the Potency result in test [1] and in test [2] was “inactive” each time.

Source of the values: PubChem BioAssay (NCATS).
